# Data reported in PubChem BioAssay AID540276 (National Center for Advancing Translational Sciences (NCATS), 2011).
# Hit rate of the full screen: of about 300,000 compounds, about 5,400 (1.8%) were called active. Roughly 28% stayed inconclusive and do not appear here. The full list was thinned out, with actives kept by preference. A number with no mark means an inactive call. The call rests on the fitted dose curve; tested in HEK293 cells.
# Assay: qHTS for inhibitors of binding or entry into cells for Marburg Virus
# Conditions: Marburg virus pseudotyped entry inhibition, cell reporter; series mostly up to 37.8 µM; activity change, negative = inhibition: at the top concentration
# On the % scale 0 is the no-effect control and ±100 the full control effect; potency means the concentration at half of the fitted maximal effect.
SMILES,"activity change, negative = inhibition",Potency
COc1ccc2[nH]c3nc(SCC(=O)NC4CC4)nnc3c2c1,10.1% [at 46.1 µM],–
COC(=O)Cc1ccc(NC(=S)NCc2ccccc2)cc1,1.35%,–
Cc1cc(Oc2ccccc2)nc(N2CCOCC2)n1,0.114%,–
CC1CN/C(=C\C(=O)c2ccc(Br)cc2)C(=O)N1 (stereo unspecified),–,2.24 µM (active)
CN(C)c1ccc(CSc2ccccc2)cc1,5.47%,–
OC(COc1ccccc1)CN1CCN(c2cccc(Cl)c2)CC1 (stereo unspecified),13.8%,–
CSc1ncc(C(=O)Nc2ccc(C)cc2C)c(C)n1,-15.4% [at 46.1 µM],–
COc1ccc2[nH]c3c(c2c1)CCN(C(=O)CCC1CCCC1)C3c1ccc(F)cc1 (stereo unspecified),–,0.631 µM (active)
O=C(COC(=O)c1cccs1)Nc1ccccc1Cl,17.9% [at 46.1 µM],–
CC(C)(C)C(=O)Nc1cccc(-c2ccc[nH]2)n1,-0.354%,–
Cc1cc(C(=O)N/N=C/c2ccccn2)c2ccccc2n1,12.2% [at 46.1 µM],–
COc1ccc(OC)c(Cc2nnc(CCC(=O)NC3CCCC3)o2)c1,17.9% [at 46.1 µM],–
COc1ccc(C2(CNC(=O)C(c3ccccc3)c3ccccc3)CCOCC2)cc1OC,-26.8%,–
COc1ccc(-c2nn(-c3ccccc3)cc2/C=N/Nc2ccccn2)cc1OC,–,13 µM (active)
CCCOc1ccc(Cn2ccnc2)cc1[N+](=O)[O-],1%,–
O=C(NC1=CC(=O)c2ccccc2C1=O)c1ccccc1,–,10 µM (active)
Cc1nc2ccc(N)nc2nc1C,19.2%,–
COc1cc2c(cc1OC)/C(=C/C(=O)c1ccc(NC(C)=O)cc1)NCC2,-26.2%,–
COc1ccccc1C(=O)c1ccccc1C(=O)c1ccccc1,11.4% [at 46.1 µM],–
c1c2c(cc3sc(N4CCCCC4)nc13)OCCO2,–,0.562 µM (active)
O=C1CC(C(=O)O)NC(=S)N1 (stereo unspecified),0.164% [at 46.1 µM],–
COc1ccc(Cl)cc1NC(=O)COC(=O)c1ccc(Br)o1,4.51% [at 46.1 µM],–
O=c1nc(NO)ccn1C1CCCO1 (stereo unspecified),5.3%,–
Cc1cc(-c2nnc(SCC(=O)Nc3ccc(F)cc3)n2N)n[nH]1,16.2% [at 46.1 µM],–
COc1ccc(Oc2c(Cl)cnn(-c3ccccc3)c2=O)cc1,–,10 µM (active)
O=C(COC(=O)Cc1c[nH]c2ccccc12)NCCc1ccccc1,-9.54% [at 46.1 µM],–

SMILES,"activity change, negative = inhibition",Potency
CCn1c(C(O)c2cc(OC)ccc2OC)nc2ccccc21 (stereo unspecified),11.4%,–
COc1ccc(CC(=O)Nc2ccc3c(c2)CCC3)cc1S(=O)(=O)N1CCOCC1,-5.43%,–
Cc1nnc(NC(=O)C(c2ccccc2)c2ccccc2)s1,0.601% [at 46.1 µM],–
O=C1c2ccccc2C(=O)N1CCCCCCN1C(=O)c2ccccc2C1=O,11.3% [at 46.1 µM],–
O=C(c1ccc2c(c1)N(Cc1ccc(Cl)cc1)C(=O)c1ccccc1S2(=O)=O)N1CCCCC1,13.1% [at 46.1 µM],–
CC(=O)c1cc2c(cc1NC(=O)Cn1nc(-c3ccc(F)cc3)ccc1=O)OCO2,–,10 µM (active)
CN(C(=O)CCNC(=O)Cn1ccc2ccccc2c1=O)c1ccc(Br)cc1,23.6% [at 46.1 µM],–
COCCOC(=O)C1=C(C)NC(=O)NC1c1cc2c(cc1Br)OCO2 (stereo unspecified),0.203% [at 46.1 µM],–
CCOc1ccc(/C=N/NC(N)=S)cc1,-4.53%,–
COc1ccc(CCNC(=O)CCCn2c(=O)c3ccccc3n(Cc3ccc(F)cc3Cl)c2=O)cc1OC,1.97% [at 46.1 µM],–
CCCc1ccc(-c2csc(NC(=O)Cc3cccs3)n2)cc1,-11.2%,–
N#CCCN(C(=O)COC(=O)c1ccc2c(c1)OCCO2)c1ccccc1,-14.4% [at 46.1 µM],–
Cc1ccc(C)c(NC(=O)C2CCCN2C(=O)OC(C)(C)C)c1 (stereo unspecified),0%,–
Cc1ccc(-c2csc(NC(=O)Cc3cccs3)n2)cc1C,-8.89%,–
O=C(Oc1cccc(C(=S)N2CCOCC2)c1)c1cccc(Cl)c1,5.5%,–
COCCOC(=O)C1=C(C)NC(=O)CC1c1cc2c(cc1Br)OCO2 (stereo unspecified),–,inactive
COc1cccc(NC(=O)C/C(C)=N/NC(=O)C2CCCCC2)c1,0.161%,–
O=C(/C=C/c1cn(-c2ccccc2)nc1-c1ccc2c(c1)OCCO2)NCCCN1CCOCC1,–,3.55 µM (active)
COc1ccc(CCNC(=O)COC(=O)c2ncc(Cl)c(Cl)c2Cl)cc1OC,-3.32%,–
CCOc1cc(NC(=O)c2ccccn2)c(OCC)cc1NC(=O)c1ccc(OC)cc1,-24.5% [at 46.1 µM],–
COCCNC(=O)COc1ccc(N(C)S(=O)(=O)c2ccc3ccccc3c2)cc1,9.59% [at 46.1 µM],–
CC1(C)CC2CC(C)(CN2c2ncnc3ccc(Br)cc23)C1 (stereo unspecified),–,6.31 µM (active)
COc1ccc(/C=N/NC(=O)c2ccc3c(c2)OCCO3)c(OC)c1,-0.257%,–
CCc1ccc(N2CC(C(=O)N3CCCCCC3)CC2=O)cc1 (stereo unspecified),–,inactive
CCCN1CCN(C(=O)CCCNC(=O)c2ccc(Cl)cc2)CC1,-21.4% [at 46.1 µM],–
